According to PubChem BioAssay (Tox21):
Results filed as inconclusive are left out. Calls of active or inactive are those of the source. Unless noted, calls come from the whole dose curve; as a rule, active = well fitted curve in the direction sought with a large enough effect in the repeat runs; inconclusive = weak or mixed curves; inactive = no such curve, though single readings can be large; an effect the other way counts as inactive or inconclusive.

Experiments:
[1] = molecular target: Peroxisome proliferator-activated receptor delta (Homo sapiens) (UniProt Q03181); experiment: qHTS assay to identify small molecule agonists of the peroxisome proliferator-activated receptor delta (PPARd) signaling pathway (AID 743212; calls by dose curve; note: % is set by controls: 0 for no effect and ±100 for the full control effect)
Peroxisome proliferator-activated receptor delta (Homo sapiens), sequence (Q03181 whole entry, looked up): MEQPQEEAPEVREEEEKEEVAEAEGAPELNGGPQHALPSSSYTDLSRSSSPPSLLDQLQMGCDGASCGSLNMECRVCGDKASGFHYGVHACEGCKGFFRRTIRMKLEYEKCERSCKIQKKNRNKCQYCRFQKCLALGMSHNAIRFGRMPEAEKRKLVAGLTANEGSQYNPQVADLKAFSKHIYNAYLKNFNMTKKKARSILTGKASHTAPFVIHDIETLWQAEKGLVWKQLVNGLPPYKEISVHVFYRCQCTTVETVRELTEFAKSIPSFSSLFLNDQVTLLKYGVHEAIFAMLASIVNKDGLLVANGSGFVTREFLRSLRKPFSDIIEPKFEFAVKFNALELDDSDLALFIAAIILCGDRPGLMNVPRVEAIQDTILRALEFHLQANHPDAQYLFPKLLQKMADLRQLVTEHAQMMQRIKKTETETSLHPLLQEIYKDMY
In short: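 Quantitative high-throughput agonist screen in a HEK293H beta-lactamase reporter line under UAS control. Compounds in DMSO, at 37 C. Fluorescence read after 2 h with FRET substrate at room temperature.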

[2] = qHTS assay to identify small molecule antagonists of the peroxisome proliferator-activated receptor delta (PPARd) signaling pathway - cell viability counter screen (AID 743213); note: nearly all actives have a fitted effect of over 50% in size; note: potency is the fitted concentration of half-maximal effect
In short: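 Cytotoxicity counter screen: CellTiter-Glo luminescence read 30 min after addition, in the same wells as the reporter assay. There, PPARd UAS-bla HEK293H cells (3000/well) were treated 17 h at 37 C with compound and 300 nM L165041.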

[3] = molecular target: Peroxisome proliferator-activated receptor delta (Homo sapiens) (UniProt Q03181); experiment: qHTS assay to identify small molecule antagonists of the peroxisome proliferator-activated receptor delta (PPARd) signaling pathway (AID 743215; active = well fitted inhibition curve with a large enough effect in the signal ratio in the repeat runs, not every such curve was filed as active; the % refers to the signal ratio;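 note: cells stimulated with agonist L165041 at 300 nM final during compound exposure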; note: potency is the fitted concentration of half-maximal effect)
In short: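 Antagonist-mode beta-lactamase reporter screen: HEK293H cells with UAS-bla under PPARd control, stimulated by 300 nM L165041 (final) alongside test compound for 17 h at 37 C, then FRET fluorescence after 2 h substrate incubation.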

[4] = molecular target: Bile acid receptor (Homo sapiens) (UniProt Q96RI1); experiment: qHTS assay to identify small molecule antagonists of the farnesoid-X-receptor (FXR) signaling pathway (AID 743217; active = well fitted inhibition curve with a large enough effect in the signal ratio in the repeat runs, not every such curve was filed as active; the % refers to the signal ratio; note: potency is the fitted concentration of half-maximal effect)
Bile acid receptor (Homo sapiens), sequence (Q96RI1 whole entry, looked up): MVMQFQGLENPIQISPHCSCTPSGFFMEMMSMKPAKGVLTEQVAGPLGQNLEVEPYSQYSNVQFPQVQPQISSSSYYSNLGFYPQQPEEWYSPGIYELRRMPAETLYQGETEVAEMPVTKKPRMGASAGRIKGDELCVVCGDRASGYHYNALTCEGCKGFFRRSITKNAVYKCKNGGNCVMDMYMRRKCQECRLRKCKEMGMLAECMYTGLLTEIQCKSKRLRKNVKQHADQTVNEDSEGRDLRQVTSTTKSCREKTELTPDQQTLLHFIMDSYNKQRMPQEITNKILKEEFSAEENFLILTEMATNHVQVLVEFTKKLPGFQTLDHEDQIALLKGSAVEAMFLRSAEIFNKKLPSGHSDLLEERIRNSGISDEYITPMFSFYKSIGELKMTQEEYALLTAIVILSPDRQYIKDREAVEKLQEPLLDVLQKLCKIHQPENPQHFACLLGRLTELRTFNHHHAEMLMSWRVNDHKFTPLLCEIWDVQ
In short: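 Beta-lactamase reporter under UAS control in HEK 293T cells; compound exposure 16 h at 37 °C in the presence of chenodeoxycholic acid (50 uM final); signal from B/G FRET substrate after 2 h at room temperature.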

[5] = qHTS assay to identify small molecule agonists of the farnesoid-X-receptor (FXR) signaling pathway - cell viability counter screen (AID 743218); note: nearly all actives have a fitted effect of over 45% in size; note: potency is the fitted concentration of half-maximal effect
In short: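 In GeneBLAzer FXR-UAS-bla HEK 293T cells, compounds act for 16 h at 37 C. Cell viability is then scored in the reporter wells by CellTiter-Glo, 30 min at RT, luminescence.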

[6] = molecular target: Bile acid receptor (Homo sapiens) (UniProt Q96RI1); experiment: qHTS assay to identify small molecule agonists of the farnesoid-X-receptor (FXR) signaling pathway (AID 743220; active = well fitted activation curve with a large enough effect in the signal ratio in the repeat runs, not every such curve was filed as active; the % refers to the signal ratio; note: % is set by controls: 0 for no effect and ±100 for the full control effect)
In short: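 Beta-lactamase reporter under UAS control in GeneBLAzer FXR HEK 293T cells (5000/well) measured with LiveBLAzer FRET substrate after 2 h at room temperature. Compound exposure lasted 16 h at 37C.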

[7] = qHTS assay to identify small molecule antagonists of the farnesoid-X-receptor (FXR) signaling pathway - cell viability counter screen (AID 743221; active = well fitted cell-killing curve with a large enough effect in the repeat runs, not every such curve was filed as active; note: nearly all actives have a fitted effect of over 50% in size; note: potency is the fitted concentration of half-maximal effect)
In short: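 HEK 293T FXR-bla cells, 5 h pre-incubation; compound + CDCA 50 uM final, 16 h, 37 C; beta-lactamase FRET read first, then CellTiter-Glo luminescence, 30 min RT.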

[8] = molecular target: Vitamin D3 receptor (Homo sapiens) (UniProt P11473); experiment: qHTS assay to identify small molecule agonists of the vitamin D receptor (VDR) signaling pathway (AID 743222; calls by dose curve; note: % is set by controls: 0 for no effect and ±100 for the full control effect)
Vitamin D3 receptor (Homo sapiens), sequence (P11473 whole entry, looked up): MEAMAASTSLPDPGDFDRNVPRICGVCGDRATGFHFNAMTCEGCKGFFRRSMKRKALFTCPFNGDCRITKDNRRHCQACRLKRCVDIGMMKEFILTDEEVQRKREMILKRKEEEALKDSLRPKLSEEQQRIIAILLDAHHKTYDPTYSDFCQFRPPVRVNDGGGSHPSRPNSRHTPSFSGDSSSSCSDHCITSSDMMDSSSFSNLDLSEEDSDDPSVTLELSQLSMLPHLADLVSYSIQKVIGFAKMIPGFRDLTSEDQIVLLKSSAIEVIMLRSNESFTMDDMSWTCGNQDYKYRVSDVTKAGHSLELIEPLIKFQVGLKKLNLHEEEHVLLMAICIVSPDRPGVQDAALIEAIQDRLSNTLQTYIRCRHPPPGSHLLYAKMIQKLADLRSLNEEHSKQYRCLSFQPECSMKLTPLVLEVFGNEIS
In short: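 Agonist activity measured in VDR-bla reporter cells. Exposure 16 h, 37C, 5% CO2; detection by B/G FRET substrate, 2 h RT.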

[9] = molecular target: Vitamin D3 receptor (Homo sapiens) (UniProt P11473); experiment: qHTS assay to identify small molecule antagonists of the vitamin D receptor (VDR) signaling pathway (AID 743223; active = well fitted inhibition curve with a large enough effect in the signal ratio in the repeat runs, not every such curve was filed as active; the % refers to the signal ratio; note: % is set by controls: 0 for no effect and ±100 for the full control effect)
In short: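 Beta-lactamase reporter read-out: FRET substrate fluorescence after 2 h at room temperature, following 16 h exposure of VDR-bla cells to test compound plus 3 nM (final) 1alpha,25-dihydroxyvitamin D3 agonist at 37C.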

[10] = qHTS assay to identify small molecule agonists of the vitamin D receptor (VDR) signaling pathway - cell viability counter screen (AID 743224); note: nearly all actives have a fitted effect of over 50% in size; note: potency is the fitted concentration of half-maximal effect
In short: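 VDR-bla cell line, quantitative HTS format; 16 h compound incubation (37C, 5% CO2); ATP-based CellTiter-Glo luminescence measured in the reporter assay wells.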

[11] = qHTS assay to identify small molecule antagonists of the vitamin D receptor (VDR) signaling pathway - cell viability counter screen (AID 743225); note: nearly all actives have a fitted effect of over 50% in size; note: potency is the fitted concentration of half-maximal effect
In short: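 Viability counter screen run in the same wells as the beta-lactamase reporter assay: HEK 293T VDR-UAS-bla cells, 16 h compound exposure at 37C with 3 nM (final) 1-alpha,25-dihydroxyvitamin D3. CellTiter-Glo luminescence, 30 min, room temperature.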

[12] = qHTS assay to identify small molecule agonists of the NFkB signaling pathway - cell viability counter screen (AID 1159515; calls by dose curve; note: nearly all actives have a fitted effect of over 55% in size; note: potency is the fitted concentration of half-maximal effect)
In short: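 Viability in NFkB-bla ME-180 cells was measured by CellTiter-Glo luminescence, 30 min room temperature, in wells already treated 5 hr with compounds and read for reporter FRET.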

[13] = molecular target: Nuclear receptor ROR-gamma (Homo sapiens) (UniProt P51449); experiment: qHTS assay to identify small molecule antagonists of the retinoid-related orphan receptor gamma (ROR-gamma) signaling pathway (AID 1159521; note: nearly all actives have a fitted effect of over 50% in size; note: potency is the fitted concentration of half-maximal effect)
In short: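 Luminescence readout (ONE-Glo, 30 min RT) after 16 h doxycycline induction; loss of signal scored as antagonism. CHO cells with TET-inducible RORγ and RORE-LUC reporter; compounds added 2 h before 1 uM final doxycycline.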

[14] = qHTS assay to identify small molecule agonists of the AP-1 signaling pathway - cell viability counter screen (AID 1159525; calls by dose curve; note: nearly all actives have a fitted effect of over 55% in size; note: potency is the fitted concentration of half-maximal effect)
In short: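 AP-1-bla ME-180 cells in Opti-MEM with 0.5% dialyzed FBS, compound exposure 5 h at 37 C in 15-point titration. Viability read in the same wells as ATP content by CellTiter-Glo luminescence, normalised to tetra-n-octylammonium bromide and DMSO controls.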

[15] = qHTS assay to identify small molecule agonists of the AP-1 signaling pathway (AID 1159526; calls by dose curve; note: % is set by controls: 0 for no effect and ±100 for the full control effect)
[16] = qHTS assay to identify small molecule agonists of the peroxisome proliferator-activated receptor delta (PPARd) signaling pathway - cell viability counter screen (AID 743211); note: nearly all actives have a fitted effect of over 55% in size; note: potency is the fitted concentration of half-maximal effect
In short: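 Read-out: CellTiter-Glo luminescence, 30 min RT, measured in the same wells as the beta-lactamase reporter. Cells: GeneBLAzer PPAR delta UAS-bla HEK293H, 3000 cells/well, compound exposure 17 h at 37C.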

[17] = qHTS assay to identify small molecule antagonists of the retinoid-related orphan receptor gamma (ROR-gamma) signaling pathway - cell viability counter screen (AID 1159520); note: nearly all actives have a fitted effect of over 50% in size; note: potency is the fitted concentration of half-maximal effect
In short: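 Tet-on ROR gamma CHO cells were given compounds for 2 hr, then doxycycline hyclate at 1 uM final, and incubated 16 hr at 37 C. Viability was measured as ATP content by CellTiter-Glo luminescence.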

[18] = molecular target: Retinoic acid receptor RXR-alpha (Homo sapiens) (UniProt P19793); experiment: qHTS assay to identify small molecule agonists of the RXR signaling pathway (AID 1159527; calls by dose curve; note: % is set by controls: 0 for no effect and ±100 for the full control effect; nearly all actives have a fitted effect of over 35% in size)
Retinoic acid receptor RXR-alpha (Homo sapiens), sequence (P19793 whole entry, looked up): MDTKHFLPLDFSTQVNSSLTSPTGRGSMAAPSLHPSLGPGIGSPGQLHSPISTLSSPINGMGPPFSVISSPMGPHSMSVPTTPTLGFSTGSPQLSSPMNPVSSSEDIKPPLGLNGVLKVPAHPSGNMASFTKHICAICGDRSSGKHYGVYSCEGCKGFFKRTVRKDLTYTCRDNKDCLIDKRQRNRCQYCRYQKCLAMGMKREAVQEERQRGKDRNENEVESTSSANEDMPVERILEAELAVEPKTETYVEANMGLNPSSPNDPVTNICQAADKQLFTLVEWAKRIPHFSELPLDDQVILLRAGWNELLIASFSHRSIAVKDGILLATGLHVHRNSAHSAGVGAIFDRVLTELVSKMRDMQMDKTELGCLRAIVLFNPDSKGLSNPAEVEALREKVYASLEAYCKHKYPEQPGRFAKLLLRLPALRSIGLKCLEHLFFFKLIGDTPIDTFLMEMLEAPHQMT
In short: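 Agonist mode; 9-cis retinoic acid positive control. HEK 293T UAS-bla reporter cells, 2% charcoal-stripped FBS, 16 hr compound exposure at 37 C/5% CO2. LiveBLAzer B/G FRET substrate 2 hr RT; ex 405, em 460/530 nm.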

O=Cc1cc(O)ccc1Br
inactive: Potency [1] | Potency [2] | Potency [3] | Potency [4] | Potency [5] | Potency [6] | Potency [7] | Potency [8] | Potency [9] | Potency [10] | Potency [11] | Potency [12] | Potency [13] | Potency [14] | Potency [15]

COc1cc(-c2nc(NC(=O)c3cc4cc(C)cc(C)c4n3CC(=O)O)sc2CCC2CCCCC2)c(OC)cc1Cl
active: Potency [16] 10 µM | Potency [2] 20.1 µM | Potency [5] 12.7 µM | Potency [7] 14.2 µM | Potency [10] 10 µM | Potency [11] 10 µM | Potency [12] 10 µM | Potency [17] 39.7 µM | Potency [14] 28.3 µM

CN(C)C(=O)C1(N2CCCCC2)CCN(CC[C@@]2(c3ccc(Cl)c(Cl)c3)CN(C(=O)c3ccccc3)CCO2)CC1
active: Potency [16] 11.5 µM | Potency [2] 16.2 µM | Potency [5] 16.2 µM | Potency [7] 32.4 µM | Potency [10] 20.4 µM | Potency [11] 22.9 µM | Potency [12] 51.3 µM | Potency [17] 50.9 µM | Potency [13] 32.1 µM
inactive: Potency [8]

O=C(Nc1cccc(Cl)c1)OCC#CCCl
inactive: Potency [12] | Potency [14]
active: Potency [16] 38.9 µM | Potency [3] 11 µM | Potency [10] 43.6 µM | Potency [11] 54.9 µM

COc1cccc2c1C(=O)c1c(O)c3c(c(O)c1C2=O)C[C@@](O)(C(=O)CO)C[C@@H]3O[C@H]1C[C@H](N)[C@H](O[C@@H]2CCCCO2)[C@H](C)O1
inactive: Potency [16] | Potency [1] | Potency [2] | Potency [5] | Potency [7] | Potency [10] | Potency [11] | Potency [12] | Potency [13]
active: Potency [17] 5.31 µM

O=C(OC[C@H]1O[C@@H](OC(=O)c2cc(O)c(O)c(OC(=O)c3cc(O)c(O)c(O)c3)c2)[C@H](OC(=O)c2cc(O)c(O)c(OC(=O)c3cc(O)c(O)c(O)c3)c2)[C@@H](OC(=O)c2cc(O)c(O)c(OC(=O)c3cc(O)c(O)c(O)c3)c2)[C@@H]1OC(=O)c1cc(O)c(O)c(OC(=O)c2cc(O)c(O)c(O)c2)c1)c1cc(O)c(O)c(OC(=O)c2cc(O)c(O)c(O)c2)c1
inactive: Potency [5] | Potency [7] | Potency [8] | Potency [12] | activity, negative = cytotoxicity [17] -4.77% [at 19 µM] | viability change, negative = cytotoxic [14] 1.96% [at 15.8 µM]
active: Potency [2] 13.2 µM

OCc1c[nH]c2ccccc12
inactive: Potency [7] | Potency [12] | Potency [17] | Potency [13] | Potency [14]

Nc1cc(C(F)(F)F)ccc1S
inactive: Potency [5] | Potency [8] | Potency [10] | Potency [11] | Potency [12] | Potency [14]

CC[C@@]1(O)C(=O)OCc2c1cc1n(c2=O)Cc2c-1nc1ccccc1c2/C=N/OC(C)(C)C
inactive: Potency [12] | Potency [14]
active: Potency [16] 11.9 µM | Potency [5] 13.3 µM | Potency [17] 0.944 µM | Potency [13] 15 µM

CC[C@@]1(O)C(=O)OCc2c1cc1n(c2=O)Cc2cc3c(CN(C)C)c(O)ccc3nc2-1
active: Potency [17] 2.11 µM
inactive: Potency [12] | Potency [14]

CC(NN)c1ccccc1 (stereo not drawn)
inactive: Potency [16] | Potency [2] | Potency [5] | Potency [7] | Potency [9] | Potency [10] | Potency [11] | Potency [12] | activity, negative = cytotoxicity [17] 0.565% [at 19 µM] | activity change, negative = inhibition [13] -0.108% [at 19 µM] | activation [15] -4.49% [at 15.8 µM] | activation [18] -0.0243% [at 15.8 µM]

O=C(Nc1ccc(Oc2ccc(Cl)cc2)c(Cl)c1)c1cc(I)cc(I)c1O
active: Potency [10] 18.8 µM | Potency [13] 23.7 µM
inactive: Potency [6] | Potency [8] | Potency [9] | Potency [12]

C=C(C)C(=O)OCC[N+](C)(C)C
inactive: Potency [16] | Potency [1] | Potency [2] | Potency [5] | Potency [7] | Potency [9] | Potency [11] | Potency [12] | Potency [17] | Potency [13] | Potency [18]

O=C1C=CC(=O)N1
inactive: Potency [6] | Potency [8] | Potency [12]
active: Potency [16] 40 µM | Potency [2] 44.8 µM | Potency [10] 12.6 µM | Potency [11] 35.6 µM | Potency [17] 12.5 µM | Potency [13] 5.59 µM

O=C(NOCC1CC1)c1ccc(F)c(F)c1Nc1ccc(I)cc1Cl
inactive: Potency [2] | Potency [5] | Potency [7] | Potency [8] | Potency [9] | Potency [11] | Potency [12]
active: Potency [13] 9.44 µM

O=C(Oc1cccc2cccnc12)c1ccccc1
active: Potency [16] 3.35 µM | Potency [2] 4.22 µM | Potency [5] 9.44 µM | Potency [7] 8.41 µM | Potency [10] 3.76 µM | Potency [12] 2.39 µM
inactive: Potency [1] | Potency [9] | Potency [11] | Potency [17]

Oc1ccc2cc(SSc3ccc4cc(O)ccc4c3)ccc2c1
inactive: Potency [1] | Potency [4] | Potency [6] | Potency [7] | Potency [10] | Potency [12] | Potency [14]
active: Potency [3] 17.4 µM | Potency [17] 48.6 µM

CSc1cnc(C)cn1
inactive: Potency [16] | Potency [1] | Potency [2] | Potency [3] | Potency [5] | Potency [7] | Potency [10] | Potency [11] | Potency [12] | Potency [17] | Potency [14] | Potency [15]

COc1ccc(CN2CCN(C(c3ccc(F)cc3)c3ccc(F)cc3)CC2)c(OC)c1OC
active: Potency [16] 29.8 µM | Potency [2] 23.7 µM | Potency [5] 21.1 µM | Potency [7] 29.8 µM | Potency [10] 29.8 µM | Potency [11] 16.9 µM | Potency [12] 15.1 µM | Potency [13] 23.7 µM
inactive: Potency [8]

CC1=C(C(=O)OC(C)C)C(c2cccc([N+](=O)[O-])c2)C(C(=O)OC2CN(C(c3ccccc3)c3ccccc3)C2)=C(N)N1 (stereo not drawn)
active: Potency [16] 11.9 µM | Potency [4] 29.8 µM | Potency [5] 13.3 µM | Potency [7] 26.6 µM | Potency [11] 16.9 µM | Potency [12] 10.7 µM | Potency [17] 26.6 µM | Potency [14] 15.1 µM
inactive: Potency [3]

Nc1ccccc1O
inactive: Potency [16] | Potency [1] | Potency [2] | Potency [3] | Potency [4] | Potency [5] | Potency [6] | Potency [7] | Potency [8] | Potency [9] | Potency [10] | Potency [11] | Potency [17] | Potency [13] | Potency [18]
active: Potency [12] 38.4 µM
